Reference: PubChem BioAssay AID1159580 (chemical genetic matrix, 2015)
Several values for one entry are separate records, joined by “and”; a condition that tells them apart may be missing. Identical values can stand only once. The whole screen tested about 5,500 compounds, of which about 2,000 (36%) were called active. Not shown: some 18% with an inconclusive outcome. Cut-off read from the data, not from the text of the source: active = normalized growth mostly below about 0.91 (no sharp cut-off); inconclusive = no clear call, values can overlap the other calls; inactive = mostly above about 0.92. The list shows a part of the results.

Assay: chemical genetic growth profiling, strain panel (AID 1159580);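 note: tested at 20 µM; growth read once vehicle control cultures reached saturation at 30 °C; 1 = growth at the plate median or of vehicle wells; lower values mean less growth of the strain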
Settings: S. cerevisiae deletion strains, growth OD
[1] = locus YGR229C, strain SMI1, stronger effect = lower value
[2] = locus YMR307W, strain GAS1, stronger effect = lower value
[3] = locus YPL055C, strain LGE1, stronger effect = lower value

Measured: normalized growth

Cn1cc[nH]c1=S
inactive: locus YAL021C, strain ccr4, stronger effect = lower value 0.981 | locus YAL026C, strain drs2, stronger effect = lower value 0.99 | locus YAL030W, strain snc1, stronger effect = lower value 0.99 | locus YBL061C, strain skt5, stronger effect = lower value 0.99 | locus YBR009C, strain hhf1, stronger effect = lower value 1.03 | locus YBR021W, strain FUR4, stronger effect = lower value 0.991 | locus YBR023C, strain chs3, stronger effect = lower value 0.98 | locus YBR171W, strain sec66, stronger effect = lower value 0.99 | locus YBR229C, strain ROT2, stronger effect = lower value 1.01 | locus YBR231C, strain swc5, stronger effect = lower value 1 | locus YBR279W, strain paf1, stronger effect = lower value 0.974 | locus YCL011C, strain gbp2, stronger effect = lower value 0.967 | locus YCL016C, strain dcc1, stronger effect = lower value 0.963 | locus YCL029C, strain bik1, stronger effect = lower value 0.976 | locus YCL069W, strain vba3, stronger effect = lower value 0.999 | locus YCR088W, strain abp1, stronger effect = lower value 0.991 | locus YDL005C, strain med2, stronger effect = lower value 0.963 | locus YDL035C, strain GPR1, stronger effect = lower value 1.01 | locus YDL040C, strain nat1, stronger effect = lower value 0.989 | locus YDL074C, strain BRE1, stronger effect = lower value 1.02 | locus YDL101C, strain DUN1, stronger effect = lower value 0.996 | locus YDL185W, strain tfp1, stronger effect = lower value 0.935 | locus YDL192W, strain arf1, stronger effect = lower value 0.971 | locus YDR001C, strain nth1, stronger effect = lower value 0.989 | locus YDR069C, strain doa4, stronger effect = lower value 1.01 | locus YDR101C, strain arx1, stronger effect = lower value 1.02 | locus YDR137W, strain rgp1, stronger effect = lower value 0.985 | locus YDR159W, strain sac3, stronger effect = lower value 0.974 | locus YDR162C, strain NBP2, stronger effect = lower value 1.01 | locus YDR195W, strain ref2 0.99 | locus YDR297W, strain sur2, stronger effect = lower value 1.01 | locus YDR318W, strain mcm21, stronger effect = lower value 0.968 | locus YDR334W, strain swr1, stronger effect = lower value 0.973 | locus YDR335W, strain msn5, stronger effect = lower value 1 | locus YDR388W, stronger effect = lower value 0.991 | locus YDR392W, strain spt3, stronger effect = lower value 0.887 | locus YDR502C, strain sam2, stronger effect = lower value 0.993 | locus YEL003W, strain gim4, stronger effect = lower value 1 | locus YEL037C, strain rad23, stronger effect = lower value 0.98 | locus YEL061C, strain CIN8 (second series), stronger effect = lower value 0.984 | locus YEL061C, strain CIN8, stronger effect = lower value 0.985 | locus YER015W, strain faa2, stronger effect = lower value 0.993 | locus YER016W, strain bim1, stronger effect = lower value 0.978 | locus YER110C, stronger effect = lower value 0.967 | locus YER111C, strain swi4, stronger effect = lower value 0.967 | locus YER155C, strain BEM2 (second series), stronger effect = lower value 0.976 | locus YER155C, strain BEM2, stronger effect = lower value 1 | locus YER167W, strain BCK2, stronger effect = lower value 1 | locus YFR010W, strain ubp6, stronger effect = lower value 1.01 | locus YGL078C, strain dbp3, stronger effect = lower value 0.956 | locus YGL086W, strain mad1, stronger effect = lower value 1.01 | locus YGL167C, strain pmr1, stronger effect = lower value 0.992 | locus YGL173C, strain kem1, stronger effect = lower value 0.987 | locus YGL227W, strain vid30, stronger effect = lower value 1.01 | locus YGL240W, strain doc1, stronger effect = lower value 0.981 | locus YGL248W, strain PDE1, stronger effect = lower value 1 | locus YGL253W, strain hxk2, stronger effect = lower value 0.97 | locus YGR078C, strain PAC10, stronger effect = lower value 1 | locus YGR135W, strain pre9, stronger effect = lower value 0.938 | [1] 1.01 | locus YGR252W, strain gcn5, stronger effect = lower value 0.958 | locus YHR013C, strain ard1, stronger effect = lower value 0.949 | locus YHR027C, strain rpn1, stronger effect = lower value 1 | locus YHR030C, strain SLT2, stronger effect = lower value 0.997 and 1.04 | locus YHR079C, strain IRE1 (second series), stronger effect = lower value 0.971 | locus YHR079C, strain IRE1, stronger effect = lower value 1.04 | locus YHR094C, strain hxt1, stronger effect = lower value 0.992 | locus YHR129C, strain ARP1, stronger effect = lower value 1.01 | locus YHR142W, strain chs7, stronger effect = lower value 0.981 | locus YHR200W, strain rpn10, stronger effect = lower value 0.971 | locus YIL066C, strain RNR3, stronger effect = lower value 1.01 | locus YIL073C, strain SPO22, stronger effect = lower value 0.929 | locus YIL125W, strain kgd1, stronger effect = lower value 0.986 | locus YIR030C, strain dcg1, stronger effect = lower value 0.964 | locus YJL092W, strain hpr5, stronger effect = lower value 1 | locus YJL095W, strain BCK1 (second series), stronger effect = lower value 0.988 | locus YJL095W, strain BCK1, stronger effect = lower value 0.991 and 1.03 | locus YJL115W, strain asf1, stronger effect = lower value 0.988 | locus YJL129C, strain trk1, stronger effect = lower value 0.963 | locus YJL134W, strain LCB3, stronger effect = lower value 0.999 | locus YJL154C, strain vps35, stronger effect = lower value 0.984 | locus YJL164C, strain tpk1, stronger effect = lower value 1.02 | locus YJL166W, strain qcr8, stronger effect = lower value 1.03 | locus YJL168C, strain set2, stronger effect = lower value 0.984 | locus YJL187C, strain SWE1 (second series), stronger effect = lower value 1 | locus YJR043C, strain POL32, stronger effect = lower value 1.02 | locus YJR066W, strain TOR1, stronger effect = lower value 0.991 | locus YJR075W, strain HOC1, stronger effect = lower value 0.997 | locus YKL009W, strain mrt4, stronger effect = lower value 0.966 | locus YKL068W, stronger effect = lower value 0.987 | locus YKL085W, strain MDH1 (second series), stronger effect = lower value 0.967 | locus YKL085W, strain MDH1, stronger effect = lower value 0.967 | locus YKL160W, strain elf1, stronger effect = lower value 0.952 | locus YKL190W, strain CNB1, stronger effect = lower value 0.985 | locus YKR001C, strain vps1, stronger effect = lower value 0.996 | locus YKR026C, strain gcn3, stronger effect = lower value 0.985 | locus YKR091W, strain srl3, stronger effect = lower value 0.983 | locus YLL001W, strain dnm1, stronger effect = lower value 1 | locus YLL026W, stronger effect = lower value 1 | locus YLL041C, strain sdh2, stronger effect = lower value 1.01 | locus YLR027C, strain aat2, stronger effect = lower value 0.991 | locus YLR039C, strain RIC1, stronger effect = lower value 0.879 | locus YLR058C, strain SHM2, stronger effect = lower value 1 | locus YLR102C, strain apc9, stronger effect = lower value 0.972 | locus YLR113W, strain HOG1, stronger effect = lower value 1.03 | locus YLR221C, strain rsa3, stronger effect = lower value 1.04 | locus YLR258W, strain gsy2, stronger effect = lower value 0.979 | locus YLR262C, strain YPT6 (second series), stronger effect = lower value 1.06 | locus YLR262C, strain YPT6, stronger effect = lower value 0.995 | locus YLR268W, strain sec22, stronger effect = lower value 0.981 | locus YLR320W, strain mms22, stronger effect = lower value 0.999 | locus YLR330W, strain CHS5, stronger effect = lower value 0.995 | locus YLR342W, strain FKS1 (second series), stronger effect = lower value 1.01 | locus YLR342W, strain FKS1, stronger effect = lower value 0.97 | locus YLR357W, strain rsc2, stronger effect = lower value 0.98 | locus YLR370C, strain arc18, stronger effect = lower value 0.978 | locus YLR371W, strain rom2, stronger effect = lower value 0.983 | locus YLR384C, strain iki3, stronger effect = lower value 0.997 | locus YLR418C, strain cdc73, stronger effect = lower value 0.965 | locus YML016C, strain PPZ1, stronger effect = lower value 1.01 | locus YML032C, strain rad52, stronger effect = lower value 0.994 | locus YML120C, strain ndi1, stronger effect = lower value 1.01 | locus YML124C, strain tub3, stronger effect = lower value 0.977 | locus YMR058W, strain fet3, stronger effect = lower value 0.995 | locus YMR078C, strain ctf18, stronger effect = lower value 0.96 | locus YMR125W, strain sto1, stronger effect = lower value 0.973 | locus YMR129W, stronger effect = lower value 1 | locus YMR205C, strain PFK2, stronger effect = lower value 0.984 | locus YMR223W, strain ubp8, stronger effect = lower value 0.952 | locus YMR231W, strain pep5, stronger effect = lower value 0.981 | [2] 1.05 | locus YNL067W, strain RPL9B, stronger effect = lower value 0.997 | locus YNL071W, strain lat1, stronger effect = lower value 0.989 | locus YNL153C, strain GIM3, stronger effect = lower value 1.01 | locus YNL183C, strain NPR1, stronger effect = lower value 0.993 | locus YNL209W, strain ssb2, stronger effect = lower value 0.979 | locus YNL233W, strain BNI4, stronger effect = lower value 1 | locus YNL248C, strain rpa49, stronger effect = lower value 0.965 | locus YNL250W, strain rad50, stronger effect = lower value 0.964 | locus YNL271C, strain bni1, stronger effect = lower value 0.97 | locus YNL298W, strain CLA4, stronger effect = lower value 0.946 | locus YNL307C, strain MCK1, stronger effect = lower value 0.982 | locus YNL322C, strain KRE1 (second series), stronger effect = lower value 0.966 | locus YNR049C, strain mso1, stronger effect = lower value 0.998 | locus YNR052C, strain pop2, stronger effect = lower value 0.962 | locus YOL006C, strain TOP1, stronger effect = lower value 0.987 | locus YOL012C, strain htz1 0.891 | locus YOL147C, strain pex11, stronger effect = lower value 0.973 | locus YOR001W, strain rrp6, stronger effect = lower value 1.03 | locus YOR061W, strain CKA2, stronger effect = lower value 1 | locus YOR069W, strain VPS5, stronger effect = lower value 1.01 | locus YOR070C, strain gyp1, stronger effect = lower value 0.994 | locus YOR080W, strain dia2, stronger effect = lower value 1 | locus YOR083W, strain WHI5, stronger effect = lower value 0.922 | locus YOR106W, strain vam3, stronger effect = lower value 0.977 | locus YOR136W, strain idh2, stronger effect = lower value 0.987 | locus YOR144C, strain elg1, stronger effect = lower value 0.986 | locus YOR184W, strain ser1, stronger effect = lower value 0.974 | locus YOR231W, strain MKK1, stronger effect = lower value 1.04 | locus YOR265W, strain rbl2, stronger effect = lower value 0.997 | locus YOR270C, strain vph1, stronger effect = lower value 1.07 | locus YOR290C, strain snf2, stronger effect = lower value 0.955 | locus YOR316C, strain cot1, stronger effect = lower value 0.974 | locus YPL051W, strain arl3, stronger effect = lower value 0.98 | [3] 0.999 | locus YPL078C, strain atp4, stronger effect = lower value 1 | locus YPL106C, strain sse1, stronger effect = lower value 0.965 | locus YPL240C, strain hsp82, stronger effect = lower value 1.02 | locus YPL241C, strain CIN2, stronger effect = lower value 1 | locus YPL256C, strain CLN2, stronger effect = lower value 1.06 | locus YPR119W, strain clb2, stronger effect = lower value 0.968 | locus YPR141C, strain kar3, stronger effect = lower value 0.977 | locus YPR163C, strain tif3, stronger effect = lower value 0.976 | locus YPR167C, strain met16, stronger effect = lower value 0.983 | strain wtn01, stronger effect = lower value 0.97

Oc1ccc(Cn2cc[nH]c2=S)cc1
active: locus YNL197C, strain WHI3, stronger effect = lower value 0.477 | locus YOR083W, strain WHI5 (second series), stronger effect = lower value 0.681
inactive: locus YAL040C, strain CLN3, stronger effect = lower value 0.993 | locus YCL061C, strain MRC1 (second series), stronger effect = lower value 1.01 | locus YDR363W, strain ESC2, stronger effect = lower value 1 | locus YER002W, strain NOP16, stronger effect = lower value 1.03 | [1] 0.986 | [2] 1 | locus YNL175C, strain NOP13, stronger effect = lower value 1 | locus YNL224C, strain SQS1, stronger effect = lower value 0.999 | [3] 1.01
